# hcDAF12 agonist – H. contortus DAF-12 nuclear receptor activators, primary screen, cell-based, luminescence, HEK293, lit1-tk-luc reporter | HEK293 hcDAF-12 lit1-tk-luc reporter; 0% DMSO, 100% Δ7-dafachronic acid | activation, % at 6.8 µM | actives 1.4% (n = 370,000);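 active means activation above the mean of all tested compounds plus 3 SD, cut at about 5.5% in these data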
# hgDAF12 agonist – H. glycines DAF-12 receptor agonists, primary screen, cell-based, luminescence, HEK293, GAL4 fusion, UAS-luciferase; Nuclear hormone receptor DAF-12 (Heterodera glycines), GAL4 fusion; HEK293 GAL4-hgDAF12 UAS-luciferase reporter, agonist luminescence; normalized to butyrate control; activation, % at 6.8 µM; actives 1.8% (n = 370,000);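 active means activation above a cutoff set at the mean of all screened compounds plus 3 SD, cut at about 10% in these data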
# FXN GAA850 act – FXN promoter activators, primary screen, cell-based, luciferase luminescence, HEK293 lucGAA850; actives 0.56% (n = 360,000); HEK293 lucGAA850 FXN promoter luciferase reporter, 24 h; percent of 10 µM SAHA response; activation, % at 6 µM;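 active means activation above the average of all compounds screened plus 3 SD, cutoff fixed separately per campaign, cut at about 7.5% in these data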
# DAX1 inh-1 – DAX1 (NR0B1) inhibitors on StAR promoter, primary screen, cell-based, luminescence, SF-1 (NR5A1), full-length DAX-1. inhibition, % at 6.8 µM. actives 1.1% (n = 370,000). HEK293T StAR-luciferase reporter, SF-1/DAX-1 repression relief;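 active means inhibition above the mean over all tested compounds plus 3 SD, cut at about 3.6% in these data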;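 further: higher inhibition means more luminescence from relief of DAX-1 repression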
# ssDAF-12 act – S. stercoralis DAF-12 nuclear receptor activators, primary screen, cell-based, luminescence, HEK293, GRIP1 co-expression, lit1-tk-luc; Nuclear hormone receptor DAF-12 (Strongyloides stercoralis); activation, % at 6.8 µM; actives 1% (n = 370,000); HEK293 ssDAF-12/GRIP1 lit1-tk-luc reporter; % of 3 µM dafachronic acid response;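 active means activation above the mean over all tested compounds plus 3 SD, cut at about 0.9% in these data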
# DAX1 inh-2 – DAX1 (NR0B1) inhibitors, primary screen, cell-based, HEK293, Gal4-DAX1, luciferase luminescence | HEK293 Gal4-DAX1 luciferase reporter | inhibition, % at 6.75 µM | actives 0.99% (n = 340,000) | AID 504766, 2011;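 active means inhibition above the mean over all tested compounds plus 3 SD, cut at about 4.2% in these data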;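 further: inhibition shows as a rise in luminescence from relieved DAX1 repression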
# Target sequence (P51843 207-470 limits assumed): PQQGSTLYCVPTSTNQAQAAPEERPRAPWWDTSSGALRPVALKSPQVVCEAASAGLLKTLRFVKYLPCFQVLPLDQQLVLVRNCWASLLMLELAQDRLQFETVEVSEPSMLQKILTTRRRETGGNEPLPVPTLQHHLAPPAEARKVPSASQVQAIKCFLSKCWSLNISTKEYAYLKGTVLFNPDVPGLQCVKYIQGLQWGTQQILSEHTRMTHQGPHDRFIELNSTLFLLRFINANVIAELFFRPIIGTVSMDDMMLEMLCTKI
# LXRb hcDAF ctr – LXR agonists, Gal4 luciferase reporter, confirmation, counter-screen for hcDAF-12 agonist project, cell-based, luminescence, HEK293, H. contortus campaign. shares compounds with hcDAF12 agonist. HEK293 Gal4-LXR tk-luc reporter, 24 h; normalized: DMSO 0%, positive control 100%. activation, % at 6.8 µM. 3,400 tested, under 10 active;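 active means mean percent activation of the reporter above a cutoff set as the average over tested compounds plus their standard deviation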
# hcDAF12 conf – H. contortus DAF-12 receptor agonists, confirmation, cell-based, luminescence, HEK293, lit1-tk-luc, triplicate | shares compounds with hcDAF12 agonist | activation, % at 6.8 µM | actives 61% (n = 3,400) | HEK293 hcDAF-12 lit1-tk-luc reporter; % of Δ7-dafachronic acid response | AID 743032, 2013;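 active means mean activation across triplicate tests above the threshold derived from the earlier primary screen, cut at about 5.5% in these data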
# A number is an active result; – = inactive; · = not tested or not shown. This is a sample that favours compounds with a hit; in the whole collection about 4.5% have one here.
SMILES,hcDAF12 agonist,hgDAF12 agonist,FXN GAA850 act,DAX1 inh-1,ssDAF-12 act,DAX1 inh-2,LXRb hcDAF ctr,hcDAF12 conf
COC(=O)C[C@@H]1CC[C@@H]2[C@H](COc3ccc(NC(=O)c4cccc(OC)c4)cc3C(=O)N2C)O1,–,–,·,–,–,·,·,·
CCCS(=O)(=O)n1nc(-c2ccccc2)cc1N,9.9,–,–,–,–,–,–,–
O=C1c2cccc3c(N4CCOCC4)c([N+](=O)[O-])cc(c23)C(=O)N1c1cccc2ccccc12,6.8,–,–,–,–,–,–,–
O=C(COC(=O)CC1CCCC1)Nc1ccc(Br)cc1F,–,–,–,–,–,–,·,·
Cc1cccc(N=Nc2c(O)[nH]c3ccc(Br)cc23)c1,12,–,–,–,–,–,–,6.3
c1ccc2c(C3=NNC(=NC4CCCCC4)SC3)c[nH]c2c1,9.3,–,–,–,1.5,–,–,–
Fc1ccccc1-c1nc(-c2ccc(-c3nn[nH]n3)cc2)no1,–,–,–,–,–,–,·,·
CCOC(=O)c1ccc(NC(=O)c2ccccc2[N+](=O)[O-])cc1,–,–,–,–,–,–,·,·
O=C(CSc1nc2ccccc2[nH]1)N=Nc1c(O)[nH]c2ccccc12,9.1,–,–,–,–,–,–,–
COc1ccc(CCNC(=O)COC(=O)C23CC4CC(CC(C4)C2)C3)cc1,6.8,–,–,–,–,–,–,–
O=C(NNc1nc2ccccc2o1)c1ccccc1,8.2,11,–,–,–,·,–,–
O=C(N=Nc1c(O)[nH]c2ccccc12)c1cccs1,15,21,–,4.4,1.9,–,–,15
CC(C)(C)c1ccc(C(=O)NC(=S)NNC(=O)c2cccs2)cc1,21,–,–,–,–,–,–,–
CC(CC(=O)N(C)c1c(N)n(Cc2ccccc2)c(=O)[nH]c1=O)c1ccccc1 (stereo not given),–,–,–,–,–,–,·,·
Cc1ccc2cc(N)ccc2n1,–,–,–,–,–,–,·,·
O[C@H](COc1ccc(F)cc1)CN1CCC(C(O)(c2ccccc2)c2ccccc2)CC1,–,–,·,–,–,·,·,·
COc1c(Cl)cccc1-c1cn2ccccc2n1,7.3,13,–,–,–,–,–,7.7
CCc1ccc(/C=C/C(=O)c2ccc(N3CCOCC3)cc2)cc1,6.8,–,–,–,–,–,–,–
COc1ccc(OCc2nc(N)nc(Nc3ccccc3)n2)cc1,–,–,–,–,–,–,·,·
COc1ccc(OCC(=O)N/N=C(\C)c2cccs2)cc1,–,–,–,–,–,–,·,·
Cc1nc(NC(=S)Nc2ccccc2)sc1C,10,–,–,–,–,–,–,–
CC1CC1C(=O)Nc1nc2ccc(Cl)cc2s1 (stereo not given),7.0,–,–,–,–,–,–,6.2
CCc1ccc(N=Nc2ccc(O)c3[nH]cnc23)cc1,7.8,–,–,–,1.0,5.3,–,8.6
CC(C)[C@H](NC(=O)c1ccccc1)C(=O)OCC(=O)NCC1CCCO1 (stereo not given in full),–,–,–,–,–,–,·,·

# Compound activity (PubChem)
